# High-throughput results deposited in PubChem BioAssay by National Center for Advancing Translational Sciences (NCATS).
# Shown are actives, neighbours in structure and some others; about 19% of the full set was active somewhere.
# TDP1 inh = blocks human tyrosyl-DNA phosphodiesterase 1. recombinant TDP1, AlphaScreen DNA substrate cleavage. Potency, µM (doses to about 130 µM), for the others: top-dose activity change, negative = inhibition, actives largely listed as inhibitors. AID 485290. Q9NUW8. 350,000 tested, 0.28% active; also: potency is read from the fitted curve at half-maximal effect; % is scaled to controls: 0 for no effect and ±100 for the full control effect; nearly all actives have a fitted effect of over 40% in size
# Target sequence (Q9NUW8 whole entry, looked up): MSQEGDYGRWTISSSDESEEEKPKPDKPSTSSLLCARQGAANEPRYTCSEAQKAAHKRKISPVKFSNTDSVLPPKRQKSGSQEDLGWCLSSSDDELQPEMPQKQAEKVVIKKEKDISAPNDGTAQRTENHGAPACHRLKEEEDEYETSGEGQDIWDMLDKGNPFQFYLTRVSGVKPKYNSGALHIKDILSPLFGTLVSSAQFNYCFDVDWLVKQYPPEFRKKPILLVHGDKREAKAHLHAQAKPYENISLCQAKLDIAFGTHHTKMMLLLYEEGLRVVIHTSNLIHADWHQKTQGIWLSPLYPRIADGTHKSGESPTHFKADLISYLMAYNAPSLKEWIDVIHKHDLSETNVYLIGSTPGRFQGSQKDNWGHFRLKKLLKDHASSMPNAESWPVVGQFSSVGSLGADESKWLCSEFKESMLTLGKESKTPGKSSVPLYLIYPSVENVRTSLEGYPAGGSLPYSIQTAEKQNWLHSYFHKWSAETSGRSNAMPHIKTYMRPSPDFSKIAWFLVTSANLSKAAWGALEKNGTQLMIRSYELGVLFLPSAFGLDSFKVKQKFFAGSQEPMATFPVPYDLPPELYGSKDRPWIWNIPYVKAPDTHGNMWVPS
#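 AlphaScreen read-out: signal falls as enzyme removes the 3' tyrosine-FITC from a 5'-biotinylated DNA oligo (15 nM, 5 min, RT). Enzyme was E. coli-made recombinant Tdp1 at 1 nM, exposed to compound for 15 min beforehand; beads 10 ug/ml, 10 min.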
# HepG2 tox = counter-screen for TGF-b inhibitors: cytotoxicity in HepG2 cells; HepG2 CAGA-GFP viability, ATP luminescence, 18 h; 410,000 tested, 0.76% active; Potency, µM (titrated, usually from 46.1 µM), for the others: at the highest dose activity change, negative = cytotoxicity, most hits filed as cytotoxic; also: potency is read from the fitted curve at half-maximal effect
#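 CellTiter-Glo luminescence gave cytotoxicity after 18 hours at 37 degrees C. The cells were HepG2 CAGA-GFP in 1% FBS DMEM, stimulated with 500 pg/mL TGF-beta after compound addition. %Activity was normalised to no-cell wells (complete cell-killing) and DMSO (no toxicity), and curves were fitted and classified.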
# IL-1B inflam inh = inhibitors of inflammasome signaling (IL-1 beta secretion) | THP-1 LPS/ATP IL-1B secretion, AlphaLISA, 16 h; active compounds read low | activity change, % at 57.5 µM | 360,000 tested, 4.7% active; in the data active = activity change below about -50%; inconclusive = mostly about -30% to -49%; also: % is scaled to controls: 0 for no effect and ±100 for the full control effect
#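 THP-1 cells pretreated 1 hr with compounds (up to 57.5 uM final), then stimulated with LPS (250 ng/mL final) plus ATP (1.25 mM final); secreted IL-1B measured by AlphaLISA after 16 hr, decreased signal indicating inhibition.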
# TDP1 cell noCPT = qHTS for Inhibitors of human tyrosyl-DNA phosphodiesterase 1 (TDP1): qHTS in cells in absence of CPT | DT40 Tdp1-/- hTDP1 cells, no CPT, ATP luminescence, 48 h | Potency, µM (top dose mostly 46.2 µM), without a hit: top-dose activity change, negative = growth inhibition, usual class: inhibitors | 420,000 tested, 15% active | AID 686978, 2013; also: potency is read from the fitted curve at half-maximal effect; % is scaled to controls: 0 for no effect and ±100 for the full control effect; nearly all actives have a fitted effect of over 55% in size
#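 Luminescent ATP content (CellTiter-Glo) served as the growth readout. Knockout chicken DT40 cells expressing human TDP1 were exposed to compounds without camptothecin for a minimum 48 hr at 37 °C.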
# DT40 TDP1 CPT = growth inhibition of DT40 Tdp1-/-;hTDP1 cells with camptothecin (screen for TDP1 inhibitors); chicken DT40 Tdp1-/-;hTDP1 cells + 20 nM CPT, ATP luminescence, 48 h; Potency, µM (highest dose often 46.2 µM), for inactives: top-dose activity change, negative = growth inhibition, actives largely listed as inhibitors; 420,000 tested, 12% active; AID 686979; also: potency is read from the fitted curve at half-maximal effect; % is scaled to controls: 0 for no effect and ±100 for the full control effect; nearly all actives have a fitted effect of over 55% in size
#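 Chicken DT40 Tdp1-/- cells stably complemented with human TDP1 were seeded at 400 cells/well in medium containing 20 nM camptothecin, exposed to pin-transferred compounds, and grown at 37 °C for at least 48 hr. Viability was read as ATP luminescence.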
# TGFb inhibitor = TGF-b pathway inhibition; Potency, µM (top dose mostly 46.1 µM), without a hit: at the highest dose activity, negative = inhibition, most hits filed as inhibitors; 410,000 tested, 1.2% active; HepG2 CAGA-GFP TGF-b/SMAD3 reporter, GFP fluorescence, 18 h; TGF-beta stimulated, 500 pg/mL final; also: potency is read from the fitted curve at half-maximal effect; % is scaled to controls: 0 for no effect and ±100 for the full control effect; nearly all actives have a fitted effect of over 65% in size
#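 Smad-responsive CAGA-GFP expression was quantified in HEPG2 cells exposed to compounds and 500 pg/mL final TGF-beta for 18 h at 37 degrees C; unstimulated wells defined full inhibition.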
# Starred values were filed as active, the others as inactive; ? = inconclusive; · = not tested or not shown; [ ] = remark or other dose. Unless noted, calls follow the shape of the dose curve; as a rule, active = well fitted curve in the direction sought with a large enough effect; inconclusive = small, poorly fitted or top-dose-only effect, or another doubt; inactive = no such curve, though single readings can be large; an effect the other way counts as inactive or inconclusive.
SMILES,TDP1 inh,HepG2 tox,IL-1B inflam inh,TDP1 cell noCPT,DT40 TDP1 CPT,TGFb inhibitor
O=C(CSc1ccccn1)N1CCN(c2ncc(C(F)(F)F)cc2Cl)CC1,4%,-19%,-8,16µM*,?,4%
O=C(c1c(F)cccc1F)N(Cc1ccccn1)C1CCCC1,-3%,-14%,5,4.6µM*,18µM*,-24%
Cc1ccc2[nH]c(=O)c(CN(Cc3ccccc3)Cc3nnnn3C3CCCC3)cc2c1,-2%,-25%,-72*,?,21µM*,12%
COc1ccc(NC(=O)C2CCN(S(=O)(=O)c3cn(C)cn3)CC2)cc1Cl,1%,-2%,·,-15%,-17%,-3%
Cc1ccc(-c2csc3ncnc(SCC(N)=O)c23)cc1,-5%,16%,?,?,?,-11%
O=C(Cc1ccc(Cl)cc1)NC1CC(=O)N(c2ccc3c(c2)OCCO3)C1 (centres undefined),3%,-3%,·,-19%,-17%,-21%
O=C(NCc1ccc(N2CCCC2=O)cc1)Nc1cccc(Cl)c1,1%,0%,-61*,?,-26%,-5%
Cc1cc(C(=O)CN2C(=O)c3ccccc3C2=O)c(C)n1Cc1cccs1,0%,-11%,4,?,?,-5%
COCCCNc1c2c(nc3nnnn13)CCCC2,4%,32%,3,-18%,16%,-5%
CSc1ccc(-c2sc(Nc3ccccc3)n[n+]2-c2ccccc2)cc1,·,-10%,-11,?,16µM*,6%
CC1CCC(NC(=O)CSc2nncn2C)CC1 (centres undefined),1%,4%,15,3%,7%,0%
Cc1ccccc1C(=O)Nc1sc2c(c1C(=O)N1CCCCC1)CCC(C(C)(C)C)C2 (centres undefined),·,-17%,·,?,-15%,-7%
CCC12CN3CC(CC)(CN(C1)C3c1cccc(OC)c1O)C2=O (centres undefined),0%,0%,·,?,-29%,-2%
O=C(NCCc1ccncc1)c1cnn(-c2ncc3c(n2)-c2ccccc2CCC3)c1C1CC1,·,·,·,?,12%[9.04 µM],·
COc1ccc(NC(=O)CSc2ncc3c(n2)-c2ccccc2N(C)S3(=O)=O)cc1Cl,3%,-4%,·,?,?,0%
CCc1ccccc1N(C)C(=O)c1cc2c(Cl)nc3ccc(C)cc3c2s1,1%,-2%,·,18µM*,?,-10%
O=C(O)c1ccc(N/N=C/C(Br)=C/c2ccccc2)cc1,7%,-19%,-14,7.3µM*,5.8µM*,-30%
O=C1C2=CC[C@H]3C(=O)N(c4cccc(Oc5ccccc5)c4)C(=O)[C@@H]3[C@@H]2[C@H](O)[C@@H]2O[C@H]12,-6%[21 µM],·,·,·,·,·
Cc1ccc(C(C)C)c(OCC(=O)Nc2cccc(-c3nc4ncccc4o3)c2)c1,0%[12.3 µM],6%,·,21µM*,21µM*,1%
Cc1onc(-c2c(Cl)cccc2Cl)c1C(=O)N(C)Cc1ccccc1,·,-16%,10,-28%,-28%,-10%
O=c1c2ccccc2nc(/C=C/c2cccc(Br)c2)n1CCCO,·,-12%,-85*,13µM*,?,0%
Cc1ccc(Cn2c(=N)n(CC(O)COc3ccccc3)c3ccccc32)cc1 (centres undefined),1%,2.8µM*,0,9.2µM*,18µM*,?
CCSc1nnc(-c2c[nH]c3ccccc23)o1,·,4%,-12,-23%,4%,7%
O=S(=O)(Nc1nc2ccccc2nc1Cl)c1ccc(Br)cc1,0%,-46%,-2,?,?,13µM*
Cc1cc(C)c(NC(=O)c2ccc3c(c2)NC(=O)C(C)S3)c(C)c1 (centres undefined),3%,-13%,14,-15%,-29%,1%
SMILES,TDP1 inh,HepG2 tox,IL-1B inflam inh,TDP1 cell noCPT,DT40 TDP1 CPT,TGFb inhibitor
CCCCN(CCCC)CP(=O)(c1ccccc1)c1ccccc1,-1%,-53%,-8,15µM*,16µM*,?
CC(=O)C(Cl)C(=O)Nc1ccccc1 (centres undefined),-8%,-45%,-86*,4.1µM*,2.6µM*,?
Cc1ccccc1NS(=O)(=O)c1cccc2nonc12,-15%,-25%,2,3%,-24%,-9%
O=C(CN1CCN(CC(=O)Nc2ccccc2Cl)CC1)NCC1(N2CCCCC2)CCCCC1,0%,-11%,-8,21µM*,?,-1%
Clc1ccc(-c2cccc3nccn23)c(Cl)c1,·,-20%,-2,-27%,-18%,-6%
CCN(CC)CCC(=O)N1c2ccccc2CCc2ccc(NC(=O)OC)cc21,·,-1%,-62*,-7%,-21%,?
COc1ccc(NC(=O)c2ccc3nc(CCc4ccccc4)oc3c2)cc1,2%,0%,·,?,?,8%
CCN(CC)CCn1c(=S)[nH]c2cc(C(=O)N3CC(C)CC(C)C3)ccc2c1=O (centres undefined),2%,-5%,-13,0%,-13%,-7%
C#CCN1C(=O)S/C(=C/c2cc(C)n(CC)c2C)C1=O,5%,-30%,-6,21µM*,?,-5%
CCOc1ccc(/C=C2\SC(=S)N(CCCC(=O)NCCCN3CCOCC3)C2=O)cc1,0%,-15%,-89*,?,18µM*,?
COc1cc2c(C(=O)N3CCN(c4cccc(C)c4)C(C)C3)cn(CC(C)C)c(=O)c2cc1OC (centres undefined),0%,5%,·,?,15µM*,?
CN1CCN(c2ccccc2NC(=O)c2ccc(-c3ccccc3[N+](=O)[O-])o2)CC1,7%[56.1 µM],-43%,0,16µM*,15µM*,-13%
COCCNC(=O)Nc1ccc2c(c1)N(C)C(=O)c1ccccc1S2,2%,-16%,-2,-12%,9%,1%
COC(=O)c1c(NC(=O)c2ccc(OC(C)C)cc2)sc2c1CC(C)(C)NC2(C)C,·,-22%,-18,?,?,2%
Cc1oc(-c2ccccc2F)nc1CSCC(=O)N1CCN(c2ccccc2)CC1,8%,-50%,·,9.2µM*,21µM*,?
